Experimental data: PubChem BioAssay (EPA / NIEHS)
Results filed as inconclusive are left out. Some compounds were tested as several samples or in several runs, with calls that do not always agree. The source made the active and inactive calls. Rule for the calls, unless noted: active = hit-call score of the fitted dose curve at least 0.9, where 1 is the maximum; inactive = score below 0.9.

Key:
[1] = target: Oxysterols receptor LXR-alpha (Homo sapiens) (UniProt Q13133); assay: ATG_LXRa_TRANS: Attagene TRANS-FACTORIAL HepG2 Assay for human Liver X Receptor alpha (LXRa) (AID 2282980; active = hit-call score of the fitted dose curve at least 0.9, where 1 is the maximum); conditions: HepG2 Attagene TRANS reporter, LXRa transactivation
Sequence of Oxysterols receptor LXR-alpha (Homo sapiens) (Q13133 whole entry, looked up, the tested form may be a part): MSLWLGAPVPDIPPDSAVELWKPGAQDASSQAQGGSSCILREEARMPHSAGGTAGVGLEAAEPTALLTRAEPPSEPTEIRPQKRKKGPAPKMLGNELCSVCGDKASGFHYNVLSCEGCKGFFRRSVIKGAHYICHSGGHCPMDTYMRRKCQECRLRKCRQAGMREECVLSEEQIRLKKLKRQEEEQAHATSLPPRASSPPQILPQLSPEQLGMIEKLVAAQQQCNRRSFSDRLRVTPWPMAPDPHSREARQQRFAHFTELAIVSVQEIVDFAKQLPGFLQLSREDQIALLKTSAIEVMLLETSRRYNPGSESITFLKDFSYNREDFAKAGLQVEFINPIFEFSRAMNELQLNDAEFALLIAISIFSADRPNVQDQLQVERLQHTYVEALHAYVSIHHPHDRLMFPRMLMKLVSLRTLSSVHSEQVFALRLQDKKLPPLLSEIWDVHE
Summary of the method: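 In this multiplexed TRANS system, compounds act on HepG2 cells carrying GAL4-UAS reporter units and a receptor-GAL4 fusion for 24 h. Induced reporter RNA is amplified, fluorescently labelled and sized by capillary electrophoresis, with DMSO as baseline.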

[2] = target: Oxysterols receptor LXR-beta (Homo sapiens) (UniProt P55055); assay: ATG_LXRb_TRANS: Attagene TRANS-FACTORIAL HepG2 Assay for human Liver X Receptor beta (LXRb) (AID 2282981; active = hit-call score of the fitted dose curve at least 0.9, where 1 is the maximum); conditions: HepG2 Attagene TRANS GAL4-LXRb reporter, mRNA
Sequence of Oxysterols receptor LXR-beta (Homo sapiens) (P55055 whole entry, looked up, the tested form may be a part): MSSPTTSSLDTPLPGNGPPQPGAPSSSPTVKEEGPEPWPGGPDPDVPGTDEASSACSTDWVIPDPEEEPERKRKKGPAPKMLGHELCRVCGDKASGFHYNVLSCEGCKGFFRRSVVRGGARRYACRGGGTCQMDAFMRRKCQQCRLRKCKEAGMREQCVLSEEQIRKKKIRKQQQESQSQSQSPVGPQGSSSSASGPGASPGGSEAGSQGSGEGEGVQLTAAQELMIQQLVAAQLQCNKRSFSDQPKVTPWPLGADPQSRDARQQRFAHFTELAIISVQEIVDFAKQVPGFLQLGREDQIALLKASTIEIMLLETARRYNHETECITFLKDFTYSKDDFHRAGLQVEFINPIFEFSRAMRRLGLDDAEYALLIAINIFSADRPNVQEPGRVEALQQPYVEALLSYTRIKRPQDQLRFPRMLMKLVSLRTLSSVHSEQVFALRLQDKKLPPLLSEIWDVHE
Summary of the method: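 Cells: HepG2, transiently transfected with GAL4-UAS reporter units plus LXRb-Gal4 fusion. Treatment: 24 h. Detection: reporter mRNA by RT-PCR, 6-FAM labelling, HpaI digestion, capillary electrophoresis.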

[3] = target: Hepatocyte nuclear factor 4-alpha (Homo sapiens) (UniProt P41235); assay: ATG_HNF4a_TRANS: Attagene TRANS-FACTORIAL HepG2 Assay for human Hepatocyte Nuclear Factor 4 alpha (HNF4a) (AID 2282982; active = hit-call score of the fitted dose curve at least 0.9, where 1 is the maximum); conditions: HepG2 HNF4a transactivation reporter, mRNA readout
Sequence of Hepatocyte nuclear factor 4-alpha (Homo sapiens) (P41235 whole entry, looked up): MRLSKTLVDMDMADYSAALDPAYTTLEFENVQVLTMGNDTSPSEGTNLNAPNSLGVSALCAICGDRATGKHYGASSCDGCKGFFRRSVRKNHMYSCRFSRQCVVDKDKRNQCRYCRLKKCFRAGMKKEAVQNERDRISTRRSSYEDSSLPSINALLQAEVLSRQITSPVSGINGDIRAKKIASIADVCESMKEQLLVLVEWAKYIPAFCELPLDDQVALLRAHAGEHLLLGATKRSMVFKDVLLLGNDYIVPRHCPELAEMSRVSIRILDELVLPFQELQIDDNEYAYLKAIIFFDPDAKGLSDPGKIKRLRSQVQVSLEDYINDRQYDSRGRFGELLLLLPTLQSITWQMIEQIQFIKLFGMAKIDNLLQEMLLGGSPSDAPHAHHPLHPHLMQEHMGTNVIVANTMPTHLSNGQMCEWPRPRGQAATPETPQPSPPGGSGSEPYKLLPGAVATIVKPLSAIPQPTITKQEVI
Summary of the method: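 Transfected HepG2 reporter cells are dosed for 24 h; reporter RNA is reverse-transcribed, amplified, fluorescently labelled and HpaI-digested before CE sizing. Positive-direction fit against DMSO.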

[4] = ATG_M_32_TRANS: Attagene TRANS-FACTORIAL HepG2 Assay for M32 Transcription Factor (Internal Marker) (AID 2282984; active = hit-call score of the fitted dose curve at least 0.9, where 1 is the maximum;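 note: transcript level of a background control reporter unit measured by RT-PCR and capillary electrophoresis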); conditions: HepG2 Attagene TRANS M32 internal marker reporter
Summary of the method: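 Using transiently transfected HepG2 cells exposed to test chemicals for 24 h, reporter transcripts are converted to labelled cDNA fragments and quantified by capillary electrophoresis. DMSO defines the activity baseline.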

[5] = target: Transcriptional activator Myb (Homo sapiens) (UniProt P10242); assay: ATG_Myb_CIS: Attagene CIS-FACTORIAL HepG2 Assay for human Myeloblastosis (Myb) Proto-Oncogene Transcription Factor (AID 2282986); conditions: HepG2 Attagene CIS-FACTORIAL Myb reporter transcription; actives raise or lower the signal
Sequence of Transcriptional activator Myb (Homo sapiens) (P10242 whole entry, looked up): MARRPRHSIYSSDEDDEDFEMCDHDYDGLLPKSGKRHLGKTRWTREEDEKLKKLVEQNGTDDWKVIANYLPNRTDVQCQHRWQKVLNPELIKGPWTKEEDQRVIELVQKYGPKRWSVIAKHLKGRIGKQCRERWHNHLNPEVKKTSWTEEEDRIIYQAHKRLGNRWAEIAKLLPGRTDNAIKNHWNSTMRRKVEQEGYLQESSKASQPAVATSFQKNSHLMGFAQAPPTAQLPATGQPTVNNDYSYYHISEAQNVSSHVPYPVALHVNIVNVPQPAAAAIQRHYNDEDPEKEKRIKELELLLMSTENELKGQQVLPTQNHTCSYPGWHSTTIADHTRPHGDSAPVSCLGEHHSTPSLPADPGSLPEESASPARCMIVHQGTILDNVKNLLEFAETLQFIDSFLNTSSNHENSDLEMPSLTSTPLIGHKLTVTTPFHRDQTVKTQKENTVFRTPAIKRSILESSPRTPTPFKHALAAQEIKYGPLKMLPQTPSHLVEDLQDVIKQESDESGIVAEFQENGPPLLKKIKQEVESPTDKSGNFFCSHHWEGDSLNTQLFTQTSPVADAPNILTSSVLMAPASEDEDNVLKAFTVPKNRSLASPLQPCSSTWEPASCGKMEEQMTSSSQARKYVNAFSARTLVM
Summary of the method: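 In this HepG2 transient-transfection format, cis-regulated reporter mRNA is quantified 24 h post-dosing by RT-PCR with capillary electrophoresis, fitted bidirectionally to DMSO baseline.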

[6] = target: Nuclear respiratory factor 1 (Homo sapiens) (UniProt Q16656); assay: ATG_NRF1_CIS: Attagene CIS-FACTORIAL HepG2 Assay for human Nuclear Respiratory Factor 1 (NRF1) Orphan Gene (AID 2282987); conditions: HepG2 NRF1 cis-element reporter, Attagene multiplex; actives raise or lower the signal
Sequence of Nuclear respiratory factor 1 (Homo sapiens) (Q16656 whole entry, looked up): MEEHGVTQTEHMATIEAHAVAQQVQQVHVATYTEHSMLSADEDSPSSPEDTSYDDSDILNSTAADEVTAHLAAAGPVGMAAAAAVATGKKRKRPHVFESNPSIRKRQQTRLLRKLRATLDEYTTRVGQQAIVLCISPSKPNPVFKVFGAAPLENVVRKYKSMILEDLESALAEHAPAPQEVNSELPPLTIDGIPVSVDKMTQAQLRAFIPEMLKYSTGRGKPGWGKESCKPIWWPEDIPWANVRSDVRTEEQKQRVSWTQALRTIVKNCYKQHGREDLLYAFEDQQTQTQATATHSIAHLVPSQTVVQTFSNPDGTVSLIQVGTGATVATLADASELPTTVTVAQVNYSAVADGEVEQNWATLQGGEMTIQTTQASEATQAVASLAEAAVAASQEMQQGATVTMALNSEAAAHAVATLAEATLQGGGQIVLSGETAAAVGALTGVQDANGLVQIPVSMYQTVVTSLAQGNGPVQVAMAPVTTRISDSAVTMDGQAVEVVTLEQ
Summary of the method: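 Using DMSO as baseline, gain- or loss-of-signal was fitted for reporter mRNA levels in HepG2 cells transiently transfected with cis-regulated reporter units. Samples were taken 24 h after dosing and read by RT-PCR with capillary electrophoresis.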

[7] = ATG_NFI_CIS: Attagene CIS-FACTORIAL HepG2 Assay for human Nuclear Factor I (NFI) (AID 2282989); conditions: HepG2 cis-regulatory reporter, NFI response element transcription; actives raise or lower the signal
Summary of the method: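 Reporter transcription driven by endogenous transcription factors in HepG2 cells; 24 h treatment. Quantitation by labelled RT-PCR fragments on capillary electrophoresis, gain- or loss-of-signal relative to DMSO.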

[8] = target: Myc proto-oncogene protein (Homo sapiens) (UniProt P01106); assay: ATG_Myc_CIS: Attagene CIS-FACTORIAL HepG2 Assay for human Myelocytomatosis (Myc) Proto-Oncogene Transcription Factor (AID 2282990); conditions: HepG2, Attagene cis-reporter transcription factor activity; actives raise or lower the signal
Sequence of Myc proto-oncogene protein (Homo sapiens) (P01106 whole entry, looked up, the tested form may be a part): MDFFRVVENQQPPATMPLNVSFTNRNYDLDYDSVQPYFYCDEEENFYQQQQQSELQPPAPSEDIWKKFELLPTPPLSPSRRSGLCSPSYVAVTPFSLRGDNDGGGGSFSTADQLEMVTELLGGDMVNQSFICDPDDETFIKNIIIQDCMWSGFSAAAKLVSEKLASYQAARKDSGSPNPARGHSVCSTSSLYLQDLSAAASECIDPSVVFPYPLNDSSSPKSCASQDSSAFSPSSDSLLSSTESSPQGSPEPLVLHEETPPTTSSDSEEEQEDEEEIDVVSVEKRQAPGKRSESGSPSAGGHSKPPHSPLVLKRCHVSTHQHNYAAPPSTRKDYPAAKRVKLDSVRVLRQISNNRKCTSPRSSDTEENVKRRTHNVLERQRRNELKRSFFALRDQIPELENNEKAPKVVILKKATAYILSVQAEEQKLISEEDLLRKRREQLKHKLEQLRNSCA
Summary of the method: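 After 24 h chemical treatment of HepG2 cells carrying multiplexed cis-regulated reporter constructs, reporter transcripts quantified by RT-PCR and capillary electrophoresis of fluorescent fragments. Gain or loss fitted against DMSO baseline.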

[9] = ATG_NF_kB_CIS: Attagene CIS-FACTORIAL HepG2 Assay for human Nuclear Factor Kappa B (NF-kB) (AID 2282991); conditions: HepG2 Attagene cis-factorial NF-kB reporter mRNA; actives raise or lower the signal
Summary of the method: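 Endpoint from a 52-component multiplexed HepG2 reporter panel: cis-regulated transcription units transiently transfected, 24 h dosing, reporter mRNA quantified by RT-PCR and capillary electrophoresis, scored as increase or decrease against DMSO.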

[10] = ATG_NRF2_ARE_CIS: Attagene CIS-FACTORIAL HepG2 Assay for human Nuclear Factor Erythroid 2 Related Factor 2 (NFR2) response to Antioxidant Response Elements (ARE) (AID 2282992); conditions: HepG2 Attagene ARE/NRF2 reporter, transcription factor activity; actives raise or lower the signal;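 for AC50: reporter mRNA level measured by RT-PCR and capillary electrophoresis fluorescence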
Summary of the method: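 Multiplexed reporter mRNA profiling in HepG2 after a 24 h chemical exposure. Curves fitted in both directions relative to DMSO negative control.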

[11] = ATG_Oct_MLP_CIS: Attagene CIS-FACTORIAL HepG2 Assay for human Octamer-Binding Transcription Factor (Oct) (AID 2282993); conditions: HepG2 Attagene cis-factorial Oct reporter, mRNA; actives raise or lower the signal
Summary of the method: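 Transfected HepG2 cells, 24 h treatment. Reporter mRNA quantified by RT-PCR–capillary electrophoresis; bidirectional fitting against DMSO.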

[12] = target: Cellular tumor antigen p53 (Homo sapiens) (UniProt P04637); assay: ATG_p53_CIS: Attagene CIS-FACTORIAL HepG2 Assay for human p53 Transcription Factor (AID 2282994); conditions: HepG2 p53 cis-element reporter, Attagene mRNA; actives raise or lower the signal
Sequence of Cellular tumor antigen p53 (Homo sapiens) (P04637 whole entry, looked up): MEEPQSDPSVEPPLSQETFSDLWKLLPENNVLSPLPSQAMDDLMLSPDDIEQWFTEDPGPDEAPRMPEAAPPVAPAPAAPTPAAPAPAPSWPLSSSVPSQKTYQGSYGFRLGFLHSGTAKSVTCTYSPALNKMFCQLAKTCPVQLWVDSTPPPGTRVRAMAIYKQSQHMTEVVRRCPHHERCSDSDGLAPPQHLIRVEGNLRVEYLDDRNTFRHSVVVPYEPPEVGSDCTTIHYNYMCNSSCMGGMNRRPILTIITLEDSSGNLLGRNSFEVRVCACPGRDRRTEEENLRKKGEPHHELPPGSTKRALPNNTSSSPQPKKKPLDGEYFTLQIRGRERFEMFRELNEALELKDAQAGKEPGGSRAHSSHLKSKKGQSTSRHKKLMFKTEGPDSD
Summary of the method: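 Multiplexed reporter mRNA assay in human HepG2 liver cells; cis-regulated units report endogenous factor activity. Values come from bidirectional curve fitting against DMSO negative control after 24 h treatment.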

[13] = target: human Peroxisome Proliferator-activated Receptor alpha (PPARa), PPARA (gene 5465) (UniProt Q07869); assay: ATG_PPARa_TRANS: Attagene TRANS-FACTORIAL HepG2 Assay for human Peroxisome Proliferator-activated Receptor alpha (PPARa) (AID 2283001; active = hit-call score of the fitted dose curve at least 0.9, where 1 is the maximum;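 for AC50: potency for gain of reporter signal over DMSO so agonist or activator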)
Sequence of human Peroxisome Proliferator-activated Receptor alpha (PPARa), PPARA (gene 5465) (Q07869 whole entry, looked up, the tested form may be a part): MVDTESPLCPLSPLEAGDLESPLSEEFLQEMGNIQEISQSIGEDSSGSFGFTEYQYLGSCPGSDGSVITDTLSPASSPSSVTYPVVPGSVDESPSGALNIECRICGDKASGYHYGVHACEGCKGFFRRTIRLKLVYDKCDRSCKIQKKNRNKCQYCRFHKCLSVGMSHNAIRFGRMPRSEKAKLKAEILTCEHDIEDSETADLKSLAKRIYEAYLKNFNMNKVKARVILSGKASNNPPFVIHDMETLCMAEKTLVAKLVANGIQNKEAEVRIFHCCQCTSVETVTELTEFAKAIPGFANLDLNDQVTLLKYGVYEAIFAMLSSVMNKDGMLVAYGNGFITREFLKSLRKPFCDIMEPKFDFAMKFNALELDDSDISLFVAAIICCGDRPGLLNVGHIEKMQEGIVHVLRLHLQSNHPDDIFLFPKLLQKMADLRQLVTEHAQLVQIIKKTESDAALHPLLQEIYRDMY
Summary of the method: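 Reporter transcripts from GAL4-UAS units in transfected HepG2 were quantified 24 h after dosing. Detection used reverse transcription, PCR, fluorescent primer extension and capillary electrophoresis, with DMSO as baseline.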

[14] = ATG_M_06_TRANS: Attagene TRANS-FACTORIAL HepG2 Assay for M06 Transcription Factor (Internal Marker) (AID 2282983; active = hit-call score of the fitted dose curve at least 0.9, where 1 is the maximum;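 note: reporter transcript level by RT-PCR then capillary electrophoresis fluorescence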); conditions: HepG2 Attagene TRANS M06 internal marker reporter
Summary of the method: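 Internal-marker background readout from a multiplexed TRANS reporter system in HepG2; 24 h dosing; mRNA induction quantified by RT-PCR plus capillary electrophoresis fluorescence; DMSO as negative control and baseline.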

[15] = target: Nuclear receptor subfamily 4 group A member 2 (Homo sapiens) (UniProt P43354); assay: ATG_NURR1_TRANS: Attagene TRANS-FACTORIAL HepG2 Assay for human Nuclear Receptor Related Protein 1 (NURR1) (AID 2282985; active = hit-call score of the fitted dose curve at least 0.9, where 1 is the maximum); conditions: HepG2 Attagene TRANS reporter, mRNA readout
Sequence of Nuclear receptor subfamily 4 group A member 2 (Homo sapiens) (P43354 whole entry, looked up): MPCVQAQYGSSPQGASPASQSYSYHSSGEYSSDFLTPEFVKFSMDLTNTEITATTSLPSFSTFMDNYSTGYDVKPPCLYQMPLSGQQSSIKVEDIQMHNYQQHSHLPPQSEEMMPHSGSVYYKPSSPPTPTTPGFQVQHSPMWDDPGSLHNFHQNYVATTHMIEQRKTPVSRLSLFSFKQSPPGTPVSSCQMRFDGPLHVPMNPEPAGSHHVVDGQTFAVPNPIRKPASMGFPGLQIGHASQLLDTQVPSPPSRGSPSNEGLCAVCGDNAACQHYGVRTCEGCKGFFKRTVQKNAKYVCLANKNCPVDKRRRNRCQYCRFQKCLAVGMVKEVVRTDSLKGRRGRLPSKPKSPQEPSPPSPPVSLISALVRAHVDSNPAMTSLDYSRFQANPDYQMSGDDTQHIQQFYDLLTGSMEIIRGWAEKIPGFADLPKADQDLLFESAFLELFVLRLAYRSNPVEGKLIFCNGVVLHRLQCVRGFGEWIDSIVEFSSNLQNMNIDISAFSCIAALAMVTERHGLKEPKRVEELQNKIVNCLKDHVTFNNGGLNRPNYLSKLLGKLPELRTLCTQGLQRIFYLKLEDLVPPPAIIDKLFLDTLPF
Summary of the method: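 Cells: HepG2, transiently transfected. Exposure: 24 h. Detection: fluorescence of labelled RT-PCR products separated by capillary electrophoresis; upward fit versus DMSO.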

[16] = BSK_3C_TissueFactor: BioMAP Diversity Plus: 3C Assay for Tissue Factor Biomarker Activity (AID 2282997); conditions: BioMAP 3C HUVEC, tissue factor biomarker readout; actives raise or lower the signal
Summary of the method: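 Endothelial monolayers (human umbilical vein, primary) are dosed, incubated 24 h, and assayed for Tissue Factor by ELISA; DMSO serves as negative control for bidirectional fitting.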

[17] = BSK_3C_uPAR: BioMAP Diversity Plus: 3C Assay for Urokinase-type plasminogen activator receptor (uPAR) Biomarker Activity (AID 2282998); conditions: BioMAP 3C HUVEC, uPAR biomarker ELISA; actives raise or lower the signal
Summary of the method: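 Readout: ELISA for surface uPAR. System: human umbilical vein endothelial primary cells, 24 h after chemical exposure. Analysis: bidirectional fit, DMSO baseline.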

[18] = BSK_3C_VCAM1: BioMAP Diversity Plus: 3C Assay for Vascular cell adhesion molecule 1 (VCAM1) Biomarker Activity (AID 2282999); conditions: BioMAP 3C HUVEC, VCAM1 ELISA, cytokine-stimulated; actives raise or lower the signal
Summary of the method: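 Endothelial cells from human umbilical vein are treated with test chemical. At 24 h, VCAM-1 is measured by ELISA, and responses in either direction are fitted relative to DMSO.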

[19] = BSK_4H_Eotaxin3: BioMAP Diversity Plus: 4H Assay for Eotaxin 3 Biomarker Activity (AID 2283000); conditions: primary human endothelial cells (HUVEC); actives raise or lower the signal;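 note: CCL26 protein level quantified by ELISA in parallel with SRB cytotoxicity check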
Summary of the method: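 ELISA quantitation of CCL26 (Eotaxin-3) protein from chemically dosed human vascular endothelial cells at 24 h; increases and decreases both scored relative to DMSO-treated baseline.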

## CC(O)COc1ccccc1 (stereo not drawn)
[1]
  outcome: inactive
[2]
  AC50: 26.1 µM (active)
[3]
  outcome: inactive
[4]
  outcome: inactive
[5]
  outcome: inactive
[6]
  outcome: inactive
[7]
  outcome: inactive
[8]
  outcome: inactive
[9]
  outcome: inactive
[10]
  outcome: inactive
[11]
  outcome: inactive
[12]
  outcome: inactive
[13]
  outcome: inactive

## CCCCCCCCCCCC(=O)O
[1]
  outcome: inactive
[2]
  outcome: inactive
[14]
  outcome: inactive
[4]
  outcome: inactive
[15]
  outcome: inactive
[5]
  outcome: inactive
[6]
  outcome: inactive
[7]
  outcome: inactive
[8]
  outcome: inactive
[10]
  AC50: 100 µM (active)
  outcome: inactive
[11]
  AC50: 90.6 µM (active)
  outcome: inactive
[13]
  outcome: inactive

## FC(OC(F)(F)C(F)(F)C(F)(F)F)C(F)(F)F (stereo not drawn)
[1]
  outcome: inactive
[2]
  outcome: inactive
[14]
  outcome: inactive
[5]
  outcome: inactive
[6]
  outcome: inactive
[7]
  outcome: inactive
[8]
  outcome: inactive
[9]
  outcome: inactive
[11]
  outcome: inactive
[12]
  outcome: inactive

## O=C(O)CN(CCCN(CC(=O)O)CC(=O)O)CC(=O)O
[1]
  outcome: inactive
[2]
  outcome: inactive
[3]
  outcome: inactive
[14]
  outcome: inactive
[15]
  outcome: inactive
[5]
  outcome: inactive
[6]
  outcome: inactive
[7]
  outcome: inactive
[8]
  outcome: inactive
[9]
  outcome: inactive
[10]
  AC50: 6.54 µM (active)
[11]
  outcome: inactive
[12]
  outcome: inactive
[13]
  outcome: inactive

## CCOCCOCC
[1]
  outcome: inactive
[2]
  outcome: inactive
[3]
  outcome: inactive
[14]
  outcome: inactive
[4]
  outcome: inactive
[15]
  outcome: inactive
[5]
  outcome: inactive
[6]
  outcome: inactive
[7]
  outcome: inactive
[8]
  outcome: inactive
[9]
  outcome: inactive
[10]
  outcome: inactive
[11]
  outcome: inactive
[12]
  outcome: inactive

## O=C(O)CCC(F)(F)C(F)(F)C(F)(F)C(F)(F)C(F)(F)F
[1]
  outcome: inactive
[2]
  outcome: inactive
[3]
  outcome: inactive
[14]
  outcome: inactive
[4]
  outcome: inactive
[15]
  outcome: inactive
[5]
  outcome: inactive
[6]
  outcome: inactive
[7]
  outcome: inactive
[8]
  outcome: inactive
[9]
  outcome: inactive
[11]
  outcome: inactive
[12]
  outcome: inactive
[16]
  outcome: inactive
[17]
  outcome: inactive
[18]
  outcome: inactive
[19]
  outcome: inactive
[13]
  outcome: inactive

## CC(C)(c1ccc(Oc2ccc(N)cc2)cc1)c1ccc(Oc2ccc(N)cc2)cc1
[1]
  AC50: 3.21 µM (active)
[2]
  outcome: inactive
[3]
  outcome: inactive
[4]
  outcome: inactive
[15]
  AC50: 7.23 µM (active)
[5]
  outcome: inactive
[6]
  outcome: inactive
[7]
  outcome: inactive
[8]
  outcome: inactive
[9]
  outcome: inactive
[10]
  AC50: 3.71 µM (active)
[11]
  outcome: inactive
[12]
  outcome: inactive

## CCCCCCCCCCCC[N+](C)(C)Cc1ccccc1
[1]
  outcome: inactive
[2]
  outcome: inactive
[14]
  outcome: inactive
[4]
  outcome: inactive
[15]
  outcome: inactive
[5]
  AC50: 11.1 µM (active)
  outcome: inactive
[6]
  outcome: inactive
[7]
  outcome: inactive
[8]
  outcome: inactive
[9]
  outcome: inactive
[10]
  AC50: 9.38 µM (active)
  outcome: inactive
[11]
  AC50: 13.5 µM (active)
  outcome: inactive
[13]
  AC50: 68.2 µM (active)
  outcome: inactive
